# The supplement of paper PMC6555819
# Assays:
# Experiment in all cases: PBM binding z-score (relative to random genomic background probes); higher = stronger binding; sequences stand for … in GC…GCGATTGACAGCGTAGAATGAAGG
# [1] = tested on: PPARg:RXRa DBDmut IVT, anti-RXR (DBD mutation: RXRa K156A/R161A, NR concentration 270 nM, RXRa partner concentration 90 nM)
# Outline: (§1)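 Binding z-scores take random background probes as their reference. They come from custom Agilent 4×180K protein-binding microarrays incubated 1 h with ligand-free nuclear receptor dimers, with antibodies against each partner (one per run) detecting binding. Scanned fluorescence was regression-normalized.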
# [2] = tested on: PPARg:RXRa IVT, anti-PPARg (NR concentration 270 nM, RXRa partner concentration 90 nM)
# Outline: as §1
# [3] = tested on: PPARg DBDmut:RXRa IVT, anti-PPARg (DBD mutation: PPARg1 K132A/R137A, NR concentration 270 nM, RXRa partner concentration 90 nM)
# Outline: as §1
# [4] = tested on: PPARg DBDmut IVT, anti-PPARg (DBD mutation: PPARg1 K132A/R137A, NR concentration 270 nM)
# Outline: as §1
# [5] = tested on: PPARg homodimer (NR concentration 180 nM)
# Outline: as §1
# [6] = tested on: PXR:RXRa (NR concentration 270 nM, RXRa partner concentration 90 nM)
# Outline: as §1
# [7] = tested on: PXR homodimer (NR concentration 270 nM)
# Outline: as §1
# [8] = tested on: RARa:RXR (NR concentration 270 nM, RXRa partner concentration 90 nM)
# Outline: as §1
# [9] = tested on: RARa homodimer (NR concentration 270 nM)
# Outline: as §1
# [10] = tested on: RARb:RXRa (NR concentration 270 nM, RXRa partner concentration 90 nM)
# Outline: as §1
Sequence,PBM binding z-score [1],PBM binding z-score [2],PBM binding z-score [3],PBM binding z-score [4],PBM binding z-score [5],PBM binding z-score [6],PBM binding z-score [7],PBM binding z-score [8],PBM binding z-score [9],PBM binding z-score [10]
TAGCCTAGGTCAGATCGAGCCAGTATACGCTATA,0.497,1.39,-0.253,-0.42,-0.43,0.136,-0.429,0.664,-0.528,2.81
CTGACTGGGGCAGAAAGGTTACCATACCATCCGG,2.87,3.6,0.376,0.141,1.76,1.12,0.49,1.75,0.326,2.13
TATCGGAGGACACGAAGGTCAGAGCTTTCCAGAG,0.135,1.54,-0.485,-0.6,1.67,1.9,1.2,2.05,0.593,3.22
CCTACTAGGCCAAAGGTCATTGATTCCAATGCTC,6.51,7.41,1.46,1.49,3.89,5.56,2.25,6.39,2.46,4.79
TCTAGTAGATCAAGCAGGTTAAGAAAGCCTGAGT,1.47,0.398,-0.251,-0.0304,0.0496,0.277,-0.142,0.334,-0.0896,-0.149
AGTCAAAGTTCAGGACGAGGCAACGTAAAGCACG,-0.129,1.26,0.256,0.437,1.12,1.94,0.989,1.89,0.997,4.37
GCGACTGGGGCAAAGCAGGTTACCTTAAGGTTGG,4.98,3.47,-0.487,-1.22,-0.599,0.288,-0.563,0.523,-0.791,0.877
CCTACTGGGCCACGAAAGGTCATCGATTCAGTGA,5.98,5.97,-0.47,0.605,4.31,5.62,0.616,6.08,0.927,4.17
GCTAGCAGGCCTTTTGGGTCACTCAATGACGGGC,0.302,0.843,-1.25,-1.51,-0.592,0.137,-0.69,0.937,-0.611,1.06
CCTACTGGGCCAAAGGTCATTGATTCCAATGCTC,5.22,7.01,0.541,0.177,3.56,5.31,2.33,6.35,1.33,4.46
CCGACTGGGGCAAAGGTAACCATACTCAGTACGA,4.95,5.05,-0.085,-0.917,0.706,0.067,-0.401,1.14,-0.0329,0.906
CTCGAAAGATCGTGCTCAGGTGAGTATACCAAAC,-0.285,-0.0174,-0.0381,0.428,0.0271,-0.467,-0.289,-0.00355,-0.239,-0.0571
CGAACTAGGCCAGAACAGGACAGTGAAGGATGAT,3.99,3.44,0.251,0.0234,0.0323,-0.123,-0.145,0.379,0.0972,0.171
AGAATGAGGTAATTAAGATCAGGGAATTGCGGTC,2.2,1.37,0.265,-0.0371,-0.649,-0.0568,0.153,0.224,-0.15,0.0669
CACCCTAGGTCAGGGCCAGTATAGGAGGAACGTT,0.709,1.64,-0.28,-0.553,1.71,0.664,0.00908,1.49,-0.0281,3.38
TCTGCGAGGTCAACGATGGTCAGCTAATCTGCTA,3.66,4.67,0.567,1.25,3.27,5.4,1.03,5.37,0.126,5.18
AGAATGAGGTTACCAAAGATCAGGGAGACGCTTG,3.87,3.22,1.19,0.476,0.567,1.53,0.0174,1.99,0.112,2.15
ACTAGCAGGCCAAGTTTGGGTCACTCATACAAAG,1.29,1.09,-0.419,-0.428,0.652,0.707,-0.211,1.55,-0.601,1.53
